# Screening data as filed in PubChem.
# FMDV Renilla: FMDV antiviral activity by Renilla signal; FMDV replicon cells, Renilla luciferase signal; Potency, µM (top dose mostly 57.5 µM), inactives show top-dose activity change, negative = inhibition, hits mostly inhibitors; 0.32% of 120,000 active; further: nearly all actives have a fitted effect of over 55% in size
# FMDV antiviral: antivirals against foot and mouth disease virus; FMDV antiviral cell assay, firefly luciferase signal; Potency, µM (top dose mostly 57.5 µM), for inactives: at the highest dose activity change, negative = inhibition, hits mostly inhibitors; 0.23% of 120,000 active; further: nearly all actives have a fitted effect of over 60% in size
# Starred values were filed as active, the others as inactive; ? = inconclusive; [ ] = dose if it differs, or a comment. In the library only some 0.51% were active in any assay of this set; here they are far more common. The call rests on the fitted dose curve. On the % scale 0 is the no-effect control and ±100 the full control effect; potency means the concentration at half of the fitted maximal effect.
SMILES,FMDV Renilla,FMDV antiviral
COc1ccc(/C=C\c2onc(C)c2S(=O)(=O)N2CCC(C(=O)Nc3ccc(F)cc3F)CC2)cc1,28.2µM*,31.6µM*
CCOc1ccc2c(c1)cc(C(=O)NCCOc1ccccc1)n2C,8.8%,74.1%
Cc1ccc(Nc2nc(-c3cnc(N4CCOCC4)nc3C)cc(=O)[nH]2)cc1,-4.1%,-2.2%
CC(=O)OC1CCC2(C=O)[C@H]3CCC4(C)C(C5=CC(=O)OC5)CCC4(O)[C@@H]3CCC2(O)C1 (stereo not given in full),2.51µM*,1.41µM*
Cc1ccc(C(C)(C)C)cc1CC(=O)O,4.9%,6.6%
CCCCC1(C)NC(=O)N(c2ccc(Br)cc2)N1 (stereo not given),23.2%,69.7%
NS(=O)(=O)c1ccc(NC(=O)c2ccc3c(c2)CCN3S(=O)(=O)c2ccccc2)cc1,64.9%,-9.2%
Cc1cc(-n2cccc2)ccc1Br,-8.1%,2.0%
CCOc1ccc(NC(=O)c2cccc(CN3CCCC3=O)c2)cc1,-2.6%,73.2%
CSc1ccc(CN(C)C(=O)CSc2nnc(COc3ccc(Cl)cc3)n2C)cc1,3.98µM*,10µM*
O=C(Nc1cccc(C(F)(F)F)c1)C(=Cc1cccc(Oc2ccccc2)c1)C(=O)Nc1cccc(C(F)(F)F)c1,3.98µM*,4.47µM*
CCOC(=O)C1=C(Nc2ccccc2)O/C(=C\c2ccc(OC(F)F)cc2OC(F)F)C1=O,?,10µM*
N#Cc1ncn(CCC(=O)Nc2c(Cl)cccc2Cl)n1,-7.9%,-4.4%
CC[N+](C)(CC)CC(C[N+](C)(CC)CC)OCc1ccccc1,8.0%,0.1%
COc1ccc(CCNc2oc(COc3cccc(C)c3)nc2C#N)cc1OC,-13.6%,-8.6%
COC(=O)c1ccc(CO/N=C/c2ccc(Cl)cc2Cl)cc1,8.8%,7.94µM*
O=C(CSc1n[nH]c(-c2ccc(Br)cc2)n1)c1cc(F)ccc1F,10.6%,0.0%
COc1ccccc1/C=C/C(=O)c1ccc(C)cc1OC,31.4%,0.0%
Cc1[nH]c(SCC(=O)Nc2cccc(S(=O)(=O)N3CCCC3)c2)nc1Cc1ccccc1,-16.2%,14.1µM*
Cc1ccc(CN(Cc2cc(=O)n3[nH]c(-c4cccc(C)c4)cc3n2)CC(C)C)cc1,25.1µM*,?
C=CCn1c(CC)nc2ccccc21,9.6%,22.0%
Cc1ccccc1OCC(=O)N1CCC(c2nc3ccccc3s2)CC1,-9.8%,-6.3%
CCOc1ccc(CN(CC)Cc2cc(=O)n3[nH]c(-c4cccc(C)c4)cc3n2)cc1,-10.8%,-12.6%
CN(CC(=O)Nc1ccc(OC(F)(F)F)cc1)S(=O)(=O)c1ccc2c(c1)CCC(=O)N2,?,22.4µM*
CCS(=O)(=O)c1ncc(N(Cc2ccccc2)Cc2ccco2)c(C(=O)Nc2cccc(Cl)c2C)n1,18.3%,-6.4%
SMILES,FMDV Renilla,FMDV antiviral
CC(=O)N1CCCc2ccc(NC(=O)c3ccc(C(F)(F)F)cc3)cc21,0.7%,3.16µM*
CCS(=O)(=O)c1ncc(Cl)c(C(=O)N(Cc2ccccc2)Cc2ccco2)n1,-0.6%,22.4µM*
COc1ccc(CCNc2oc(COc3ccc(Cl)cc3)nc2C#N)cc1OC,?,28.2µM*
CSc1nc2c(c(=O)n(C)c(=O)n2C)n1Cc1cccc2ccccc12,14.1µM*,15.8µM*
CC(c1ccccc1)N(C)C(=O)CSc1nc2ccccc2o1 (stereo not given),46.7%,68.9%
CC(C)(C)c1cc(-c2cc(Br)c(O)c(C(C)(C)C)c2)cc(Br)c1O,2.9%,3.1%
CCn1c2c(c(=O)n3ncc(C(=O)Nc4ccc(F)c(Cl)c4)c13)CN(Cc1ccc(OC)cc1)CC2,-4.1%,-8.4%
CC(=O)c1ccc(NC(=O)c2cccc(NC(=O)N3CCSc4ncccc43)c2)cc1,-8.7%,3.16µM*
COc1ccc(NC(=O)c2ccc(Cl)cc2)c2cccnc12,-12.0%,42.5%
Cc1cc(C(=O)Cn2c(Cl)nc3c2c(=O)n(C)c(=O)n3C)c(C)n1Cc1ccc(F)cc1,12.1%,0.0%
CC(=O)Nc1ccc(NC2=C(C(N)=O)S(=O)(=O)c3ccccc32)cc1,2.0%,8.9%
CCc1cc(=O)oc2cc(OC(C)C(=O)NCc3ccncc3)c(Cl)cc12 (stereo not given),-5.6%,0.7%
COc1ccc(NC(=O)CCn2cnc3onc(-c4ccc(F)cc4)c3c2=O)cc1OC,3.98µM*,?
CCC(CC)NC(=O)COC(=O)Cc1nn(C)c(=O)c2ccccc12,?,-12.8%
N#Cc1c(NC(=O)CSc2ncnc3ccccc23)sc2c1CCCCC2,-11.6%,20.8%
Cc1nccc(CNc2ncc(C(N)=O)cc2Cl)n1,1.7%,-0.7%
O=C(NC1CCc2ccccc21)c1cc2c(s1)CCCC2 (stereo not given),136.4%,169.7%
CCC(Oc1ccc(F)cc1)C(=O)Nc1cc(-c2ccc(C)cc2)no1 (stereo not given),-3.9%,-2.0%
CSc1ccc(C2C3=C(CCCC3=O)OC3=C2C(=O)CCC3)cc1,73.8%,7.8%
COC(=O)c1nc2n(n1)C(c1ccc(C)cc1)C(C(=O)Nc1ccc(Cl)cc1)=C(C)N2 (stereo not given),2.8%,8.4%
COc1ccc(NC(=O)COc2ccc(Cl)cc2Cl)c2cccnc12,?,2.51µM*
CCOc1ccc(CN2CCN(c3ncnc4sccc34)CC2)cc1,0.891µM*,1.12µM*
COc1ccc2nc(C)c(C(=O)NCc3cccnc3-n3cncn3)cc2c1,15.7%,23.7%
CCOc1ccc(NC(=O)COc2ccc(OC)cc2)c2cccnc12,-12.5%,8.2%
N#C/C(=C/c1ccc(-c2ccccc2C#N)o1)c1nc2ccccc2[nH]1,19.9%,121.0%
SMILES,FMDV Renilla,FMDV antiviral
O=C(CN1C(=O)S/C(=C\c2ccc(Cl)cc2)C1=O)Nc1ccc2oc(=O)ccc2c1,-15.0%,-8.6%
CCc1c(C)sc(NC(=O)C(C)(C)C)c1C#N,30.2%,8.5%
COc1ccc(C(=O)Oc2ccc(/C=C(/C#N)C(=O)Nc3ccccc3C(F)(F)F)cc2)cc1,0.5%,6.4%
Fc1cccc(-c2nc(COc3ccccc3F)co2)c1,10.0%,159.7%
Nc1nccnc1C(=O)NCc1ccccc1,9.9%,21.8%
CCC(C)(C)NC(=O)CCc1ccc(C#N)cc1,-0.8%,-9.7%
COc1cc(Cl)c(C)cc1NC(=O)CCn1cnc2onc(-c3ccc(F)cc3)c2c1=O,-0.7%,8.8%
O=C(CSc1nc2cc([N+](=O)[O-])ccc2o1)NCc1ccc(F)cc1,6.2%,-0.4%
Cc1ccccc1C(=O)N1CCN(c2ccc(NC(=O)c3ccc4c(c3)OCCO4)cc2)CC1,15.8µM*,?
COc1ccc(NC(=O)COc2ccccc2Cl)c2cccnc12,10µM*,11.2µM*
CS(=O)(=O)c1ccc2nc(NC(=O)CS(=O)(=O)c3ccc(Cl)cc3)sc2c1,-8.4%,0.0%
CC(=O)OC1CC2(O)[C@@H]3CCC4CC(OC5CC(O)C(OC6CC(O)C(OC7CC(O)C(O)C(C)O7)C(C)O6)C(C)O5)CCC4(C)[C@H]3CCC2(C)C1C1=CC(=O)OC1 (stereo not given in full),?,0.631µM*
Cc1ccc(-c2nc(C#N)c(NCCN(C)C)o2)cc1,18.2%,38.2%
COc1ccc(Oc2coc3cc(OCc4ccccc4Cl)ccc3c2=O)cc1,-4.4%,3.3%
CC(C)(C)c1ccc(NC(=O)c2cccc(CN3CCCC3=O)c2)cc1,28.2µM*,?
COc1ccc(CNCCc2c(C)[nH]c3ccc(OC)cc23)c(F)c1,7.08µM*,8.91µM*
O=C(COc1ccccc1)Nc1ccc(S(=O)(=O)N(Cc2ccccc2)c2ccccc2)cc1,-5.5%,-10.0%
C[C@@H]1O[C@@H](O[C@@H]2C=C3CC[C@@H]4[C@H](CC[C@]5(C)[C@@H](c6ccc(=O)oc6)CC[C@]45O)[C@@]3(C)CC2)[C@H](O)[C@H](O)[C@H]1O,-79.1%,-84.9%
